# According to PubChem BioAssay (NCATS):
# Where “and” joins values, the source holds several entries; their conditions need not be identical. Equal entries are not always repeated. Inconclusive results are not listed. Values without a mark were called inactive. Calls of active or inactive are those of the source. Calls come from the whole dose curve; as a rule, active = well fitted curve in the direction sought with a large enough effect; inconclusive = small, poorly fitted or top-dose-only effect, or another doubt; inactive = no such curve, though single readings can be large; an effect the other way counts as inactive or inconclusive.
# How the values were obtained:
# [1] = target: Cellular tumor antigen p53 (Homo sapiens) (UniProt P04637); experiment: Primary qHTS for small molecule compounds that upregulate eGFP-tagged delta133p53alpha (in N-terminal) cells. (AID 2060322); settings: NCI-H358 eGFP-delta133p53alpha fluorescence, 24 h; activation: active compounds read high; note: nearly all actives have a fitted effect of over 75% in size;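 for activation: series mostly up to about 56 µM; 0% = DMSO vehicle and 100% = reference activator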
# Method in brief: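 NCI-H358 cells pre-induced 24 h with 10 ng/ml doxycycline to express N-terminal eGFP-delta133p53alpha, then dosed 24 h at 37C without doxycycline; fixed, Hoechst-stained, GFP intensity by laser scanning cytometry, normalized to DMSO (0%) and 57.5 uM 5-azacytidine (100%).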
# [2] = target: Retinaldehyde dehydrogenase 3 (Homo sapiens) (UniProt P47895); experiment: qHTS for Inhibitors of the Aldehyde Dehydrogenase Family (ALDH1A3) Primary screen (AID 2061315)
# [3] = target: Retinaldehyde dehydrogenase 3 (Homo sapiens) (UniProt P47895); experiment: qHTS for Inhibitors of the Aldehyde Dehydrogenase Family (ALDH1A3) Validation screen (AID 2061312); note: nearly all actives have a fitted effect of over 45% in size
# [4] = BET inhibitor-based combinations targeting novel dependencies in MECOM-rearranged (r) AML: SET-2 cell line (AID 2202231); settings: SET-2 AML cells viability, CellTiter-Glo luminescence, 48 h; viability: active compounds read low, concentration not given here; note: nearly all actives have a fitted effect of over 35% in size;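 for viability: plate controls were DMSO treated cells for no effect and wells without cells for full effect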
# Method in brief: (§1)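 Luminescent ATP readout (CellTiter-Glo) after 48 hr drug exposure gives viability. Curves span 11 concentrations and are normalized to DMSO and empty wells. Activity is reported as area under the curve and its Z-transform within each cell line.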
# [5] = BET inhibitor-based combinations targeting novel dependencies in MECOM-rearranged (r) AML: OCI-AML3 cell line (AID 2202232); settings: Potency: OCI-AML3 viability; note: nearly all actives have a fitted effect of over 35% in size
# Method in brief: as §1
# [6] = BET inhibitor-based combinations targeting novel dependencies in MECOM-rearranged (r) AML: MV-4-11 cell line (AID 2202233); note: nearly all actives have a fitted effect of over 45% in size
# Method in brief: (§2)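 Luminescent ATP readout (CellTiter-Glo, 15 min at room temperature) after 48 hr drug exposure gave viability. Dose-response curves, normalized to DMSO and empty-well controls, were summarized as area under the curve and its mean-centred Z-score.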
# [7] = BET inhibitor-based combinations targeting novel dependencies in MECOM-rearranged (r) AML: HNT-34 cell line (AID 2202234); note: nearly all actives have a fitted effect of over 35% in size
# Method in brief: as §2
# [8] = BET inhibitor-based combinations targeting novel dependencies in MECOM-rearranged (r) AML: UCSD-AML1 cell line (AID 2202235); note: nearly all actives have a fitted effect of over 40% in size
# Method in brief: as §2
# [9] = BET inhibitor-based combinations targeting novel dependencies in MECOM-rearranged (r) AML: AML-191 cell line (AID 2202236; note: nearly all actives have a fitted effect of over 35% in size)
# Method in brief: as §1
# [10] = BET inhibitor-based combinations targeting novel dependencies in MECOM-rearranged (r) AML: AML-194 cell line (AID 2202237; note: nearly all actives have a fitted effect of over 40% in size)
# Method in brief: as §1
# Potency is the fitted concentration of half-maximal effect.
# Chain of Cellular tumor antigen p53 (Homo sapiens) (P04637 whole entry, looked up): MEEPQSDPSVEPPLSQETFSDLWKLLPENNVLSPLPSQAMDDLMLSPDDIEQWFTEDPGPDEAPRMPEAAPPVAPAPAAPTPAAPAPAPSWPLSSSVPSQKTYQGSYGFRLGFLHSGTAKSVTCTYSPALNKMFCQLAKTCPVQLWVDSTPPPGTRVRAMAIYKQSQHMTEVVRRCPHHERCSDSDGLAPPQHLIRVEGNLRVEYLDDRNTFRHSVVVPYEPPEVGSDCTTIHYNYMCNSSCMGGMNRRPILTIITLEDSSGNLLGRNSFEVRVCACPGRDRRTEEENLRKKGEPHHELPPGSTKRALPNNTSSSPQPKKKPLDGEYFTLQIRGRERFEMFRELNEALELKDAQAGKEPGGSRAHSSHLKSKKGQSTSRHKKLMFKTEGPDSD
smiles,measurement,setting,value
C#Cc1cccc(Nc2nc3cc(C(=O)O)ccc3c3cncnc23)c1,activation,[1],8.04%
same,Potency,[2],inactive
COc1cc2c(Oc3ccc(-c4cnc(Nc5ccc(F)cc5)n(C)c4=O)cc3F)ccnc2cc1OCCCN1CCOCC1,activation,[1],11.5%
same,Potency,[3],11.2 µM (active)
same,Potency,[2],inactive
same,Potency,[4],20.9 µM (active)
same,Potency,[5],16.6 µM (active)
same,Potency,[6],0.0934 µM (active)
same,Potency,[7],0.372 µM (active)
same,Potency,[8],11.8 µM (active)
same,Potency,[9],5.9 µM (active)
same,Potency,[10],5.25 µM (active)
O=C(O)c1cc(O)c2cccc(O)c2c1O[C@@H]1O[C@H](CO)[C@@H](O)[C@H](O)[C@H]1O,activation,[1],-20.5%
same,Potency,[2],6.31 µM (active)
CCc1c[nH]c2ncnc(N3CC[C@](N)(CNC(=O)c4ccc(F)cc4F)C3)c12,activation,[1],22.3%
same,Potency,[2],inactive
C[C@@H]1O[C@@H](O[C@H]2[C@H](O[C@H]3[C@H](O[C@H]4CC[C@@]5(C)C(CC[C@]6(C)C5CC=C5[C@@H]7CC(C)(C)CC(=O)[C@]7(C)CC[C@]56C)[C@@]4(C)CO)O[C@H](C(=O)O)[C@@H](O)[C@@H]3O)O[C@H](CO)[C@H](O)[C@@H]2O)[C@H](O)[C@H](O)[C@H]1O (stereo not given in full),activation,[1],-17%
same,Potency,[2],inactive
CC1=C2C[C@@]3(C)C(CCC[C@@H]3C)C(O)C2OC1=O (stereo not given in full),activation,[1],-15.3%
same,Potency,[2],inactive
CCC(C)/C=C(C)/C=C/C(=O)C1CCC(O)C(C)(O)C1=O (stereo not given),activation,[1],14.5%
same,Potency,[2],inactive
COc1c(C(CC(C)C)OC(C)=O)ccc(Oc2c(O)cc(C)cc2/C=C/C(C)=O)c1C(=O)O (stereo not given),activation,[1],-25.2%
same,Potency,[2],inactive
O[C@@H](COc1cccc2ncccc12)CN1CCN(C2c3ccccc3[C@@H]3[C@H](c4ccccc42)C3(F)F)CC1 (stereo not given in full),activation,[1],22%
same,Potency,[3],inactive
same,Potency,[2],inactive
same,Potency,[4],26.3 µM (active)
same,Potency,[5],20.9 µM (active)
same,Potency,[6],18.6 µM (active)
same,Potency,[7],26.3 µM (active)
same,Potency,[9],23.5 µM (active)
same,Potency,[10],23.5 µM (active)
Clc1ccc(Cn2c(Cc3ccccc3)nc3ccccc32)cc1,activation,[1],-5.25%
same,Potency,[3],inactive
same,Potency,[2],inactive
CC(=O)OC1/C(C)=C/C(=O)C(OC(C)=O)C(C)(C)/C=C/C(C)C(=O)C2(OC(C)=O)CC(C)C(OC(=O)c3ccccc3)C12 (stereo not given),activation,[1],-10.7%
same,Potency,[2],inactive
CC1OC2OC(=O)C3(C)CC4C5(CO5)C5=CC(=O)OC(C)(C)C5=CC(=O)C4(C)C(C1=O)C23 (stereo not given),activation,[1],12.2%
same,Potency,[2],inactive
CC(=O)Oc1cc2c(s1)CCN([C@H](C(=O)C1CC1)c1ccccc1F)C2,activation,[1],0.477%
same,Potency,[2],inactive
CCCn1cnc2c(NCc3ccccc3)nc(N[C@H](CC)CO)nc21,activation,[1],2.33%
same,Potency,[2],inactive
COCCCNCC1COc2ccccc2O1 (stereo not given),activation,[1],-6.68%
same,Potency,[2],inactive
O=C(O)[C@H](Cc1ccc(Nc2nccc3ccncc23)cc1)NC1=C(Br)C(=O)C12CCCCC2,activation,[1],-6.21%
same,Potency,[2],inactive
CCOc1nc2cccc(C(=O)OCc3oc(=O)oc3C)c2n1Cc1ccc(-c2ccccc2-c2noc(O)n2)cc1,activation,[1],0%
same,Potency,[3],inactive
same,Potency,[2],inactive
Cc1cc(NC(=O)Nc2ccc(F)c(F)c2)n(-c2ccccc2)n1,activation,[1],-15.8%
same,Potency,[3],inactive
same,Potency,[2],inactive
CO[C@@H](Cc1ccc(OCCc2nc(-c3ccccc3)oc2C)c2ccsc12)C(=O)O,activation,[1],-6.25%
same,Potency,[2],inactive
Cc1ccccc1C(C(=O)NC1CCCCC1)N(C(=O)Cn1ccnc1C)c1cccc(F)c1 (stereo not given),activation,[1],-12.7% and -11.5%
same,Potency,[3],inactive
same,viability,[4],116%
same,Potency,[6],inactive
same,Potency,[8],inactive
same,Potency,[9],inactive
same,Potency,[10],inactive
COC(=O)C1=C(C)NC(C)=C(C(=O)O[C@@H]2CCCN(Cc3ccccc3)C2)[C@@H]1c1cccc([N+](=O)[O-])c1,activation,[1],8.47% and 23.4%
same,Potency,[3],inactive
same,Potency,[2],inactive
O=c1c(-c2ccc(O)cc2)coc2cc(O[C@@H]3O[C@H](CO)[C@H](O)[C@H](O)[C@H]3O)ccc12,activation,[1],8.65%
same,Potency,[3],inactive
C=Cc1cc2oc(-c3ccc(O)c(F)c3)nc2cc1O,activation,[1],-1%
same,Potency,[2],inactive
O=C(O)COCCN1CCN([C@H](c2ccccc2)c2ccc(Cl)cc2)CC1,activation,[1],-5.73%
same,Potency,[3],inactive
same,Potency,[2],inactive
CCC(Nc1ncnc2nc[nH]c12)c1nc2cccc(F)c2c(=O)n1-c1ccccc1 (stereo not given),activation,[1],4.46%
same,Potency,[2],inactive
O=C(Nc1cnc(Cl)nc1)c1ccc(F)c(F)c1,activation,[1],5.25%
same,Potency,[3],inactive
same,Potency,[2],inactive
CCCNCCc1ccc(NS(=O)(=O)c2ccc(OC(F)(F)F)cc2)cc1,activation,[1],6.68%
same,Potency,[2],inactive
COc1ccc2cc(C(C)C(=O)Oc3ccc(C(N)=S)cc3)ccc2c1 (stereo not given),activation,[1],-3.34%
same,Potency,[3],inactive
same,Potency,[2],inactive
CC(/C=C/C=C(\C)C(=O)O[C@@H]1O[C@H](CO[C@@H]2O[C@H](CO)[C@@H](O)[C@H](O)[C@H]2O)[C@@H](O)[C@H](O)[C@H]1O)=C\C=C\C=C(C)\C=C\C=C(/C)C(=O)O[C@@H]1C[C@](O)(C(=O)O)C[C@@H](O)[C@H]1OC(=O)/C=C/c1ccc(O)c(O)c1,activation,[1],16%
same,Potency,[2],inactive
Cc1csc(N(C(=O)CSc2ccc(-c3ccccc3)nn2)C2CC2)n1,activation,[1],10.5%
same,Potency,[3],2.82 µM (active)
COc1ccc(-n2[nH]c(=O)c3[nH]c4cc(Cl)ccc4c(=O)c3c2=O)c(C)c1,activation,[1],9%
same,Potency,[2],inactive
O=C(Cc1c(F)cccc1F)Nc1cc(OCc2ccc(Cl)cc2)ccn1,activation,[1],15.7%
same,Potency,[2],inactive
COC(=O)CC1OC(C)C2=C(O)c3c(O)cccc3C(=O)C23OC13 (stereo not given),Potency,[1],5.88 µM (active)
same,Potency,[2],1.58 µM (active)
Cc1cc(OCc2nc(-c3ccccc3Cl)cs2)ccc1OCC(=O)O,activation,[1],-1.91%
same,Potency,[3],inactive
same,Potency,[2],inactive
COc1ccc(OC)c(C2C(C#N)=C(N)Oc3n[nH]c(-c4ccc5ccccc5c4)c32)c1 (stereo not given),activation,[1],-0.333%
same,Potency,[2],inactive
COC(=O)[C@H](c1ccccc1Cl)N1CCC2SC(=O)C=C2C1 (stereo not given in full),activation,[1],16.3%
same,Potency,[2],inactive
C/C(=C\CCC1(C)C2CCC(C2)C1(C)O)C(=O)O (stereo not given),activation,[1],-13.7%
same,Potency,[2],inactive
CC(C)=C/C=C\[C@H](C)[C@H]1CC[C@]2(C)C[C@@H]3C(C)=CC(=O)C3/C(CO)=C\C[C@@H]12 (stereo not given in full),activation,[1],-9.92%
same,Potency,[2],inactive
CN1C(CCl)Nc2cc(Cl)c(S(N)(=O)=O)cc2S1(=O)=O (stereo not given),activation,[1],-11.7% and -7.64%
same,Potency,[2],inactive
COc1ccc(C2(O)c3c(ccc4c3OC(C)(CCC=C(C)C)C=C4)NC(=O)C2OC)cc1 (stereo not given),activation,[1],-4.58%
same,Potency,[2],inactive
O=C(NCc1cccs1)c1cc2nc(-c3ccco3)cc(C(F)(F)Cl)n2n1,activation,[1],0.477%
same,Potency,[2],inactive
CC(=O)OC[C@@]12C(=O)C[C@@H](C)[C@]3(C[C@@H](c4ccoc4)O[C@H]3OC(C)=O)[C@H]1CCC[C@]21CO1,activation,[1],11.5%
same,Potency,[2],inactive
Cc1c2cc(c(C(=O)O)c1C)OC1OC(C(O)C(O)C1O)C(O)C(O)C1OC(O2)C(O)C(O)C1O (stereo not given),activation,[1],-5.34%
same,Potency,[2],inactive
C/C=C/CCC1Cc2cc(O)c(CCCC)c(O)c2C(=O)O1 (stereo not given),activation,[1],-16%
same,Potency,[2],inactive
CC1CC(O)/C=C/C(O)C(O)CC(=O)Cc2c(Cl)c(O)cc(O)c2C(=O)O1 (stereo not given),activation,[1],4.58%
same,Potency,[2],inactive
COc1cccc2nc(-c3cccs3)nc(NN3C(=O)C=C(C)C3=O)c12,Potency,[1],19.3 µM (active)
same,Potency,[2],inactive
same,Potency,[4],0.417 µM (active)
same,Potency,[5],0.417 µM (active)
same,Potency,[6],0.166 µM (active)
same,Potency,[7],0.263 µM (active)
same,Potency,[8],0.105 µM (active)
same,Potency,[9],0.148 µM (active)
same,Potency,[10],0.263 µM (active)
CC(O)C1C(=O)N2C(C(=O)O)=C(SC3CNC(C(=O)N(C)C)C3)C(C)C12 (stereo not given),activation,[1],-0.506% and -5.25%
same,Potency,[2],inactive
C/C(=C\Cc1c(O)c(Cl)c(C)c(C=O)c1O)CC/C=C(\C)[C@H]1CC(=O)C(C)(C)O1,activation,[1],-20.6%
same,Potency,[2],inactive
CC[C@H](C)/C=C(C)/C=C/C(=O)Cc1cc(O)c(C)c(O)c1C=O,activation,[1],7.63%
same,Potency,[2],inactive
Cn1nnc(-c2ccc(-c3ccc(N4C[C@H](COP(=O)(O)O)OC4=O)cc3F)cn2)n1,activation,[1],-3.67%
same,Potency,[2],inactive
O=C(O)c1cc2cccc([N+](=O)[O-])c2[nH]1,activation,[1],10.3%
same,Potency,[2],inactive
C=C/C=C/[C@@H]1OC[C@H](/C=C/C=C/C)[C@H]1O,activation,[1],-11.5%
same,Potency,[2],inactive
CCCc1cc2c(N3CCN(C4=NCC(C)(C)S4)CC3)ncnc2s1,activation,[1],-16.2%
same,Potency,[2],inactive
COc1cc(/C=C/C(=O)NCCn2c(C(F)(F)F)cc3ccccc32)cc(OC)c1OC,activation,[1],-3.67%
same,Potency,[2],inactive
CC(=O)NC1C(OC(C)(C)C2CCC3(C)C=C(C4CCC5C4(C)CC(O)C4OC(C(C)(C)O)CCC45C)CCC3O2)OC(CO)C(O)C1O (stereo not given),activation,[1],-3.05%
same,Potency,[2],inactive
O=C(Nc1ccc(-c2ccc(Cl)c(Cl)c2)cc1)C1=C(O)c2ccccc2S(=O)(=O)N1,activation,[1],-5.73%
same,Potency,[2],inactive
COc1ccc(S(=O)(=O)Nc2nc(-c3cccc([N+](=O)[O-])c3)cs2)cc1OC,activation,[1],1.67%
same,Potency,[2],inactive
CN(Cc1ccc(C(=O)O)cc1)c1ccc(OCc2c(-c3c(Cl)cccc3Cl)noc2C2CC2)nc1C(F)(F)F,activation,[1],-10.5%
same,Potency,[2],inactive
CC(=O)NC(Cc1c[nH]c2ccccc(=O)c12)C(=O)O (stereo not given),activation,[1],-2.29%
same,Potency,[2],inactive
C=C1C(O)C(O)C2(CC3C(C)=CCC4C(C)(C(=O)O)CCCC34C)OC2C1O (stereo not given),activation,[1],-22.1%
same,Potency,[2],inactive
